The structures appear in SMILES notation. Unmarked numbers belong to inactive results. Rule as the data show it: active = remaining activity below about 50%; inactive = the rest.

As usually defined, the remaining activity is the signal under treatment as a percentage of the control signal.

Chain of Phospholipase D1 (Homo sapiens) (Q13393 whole entry, looked up): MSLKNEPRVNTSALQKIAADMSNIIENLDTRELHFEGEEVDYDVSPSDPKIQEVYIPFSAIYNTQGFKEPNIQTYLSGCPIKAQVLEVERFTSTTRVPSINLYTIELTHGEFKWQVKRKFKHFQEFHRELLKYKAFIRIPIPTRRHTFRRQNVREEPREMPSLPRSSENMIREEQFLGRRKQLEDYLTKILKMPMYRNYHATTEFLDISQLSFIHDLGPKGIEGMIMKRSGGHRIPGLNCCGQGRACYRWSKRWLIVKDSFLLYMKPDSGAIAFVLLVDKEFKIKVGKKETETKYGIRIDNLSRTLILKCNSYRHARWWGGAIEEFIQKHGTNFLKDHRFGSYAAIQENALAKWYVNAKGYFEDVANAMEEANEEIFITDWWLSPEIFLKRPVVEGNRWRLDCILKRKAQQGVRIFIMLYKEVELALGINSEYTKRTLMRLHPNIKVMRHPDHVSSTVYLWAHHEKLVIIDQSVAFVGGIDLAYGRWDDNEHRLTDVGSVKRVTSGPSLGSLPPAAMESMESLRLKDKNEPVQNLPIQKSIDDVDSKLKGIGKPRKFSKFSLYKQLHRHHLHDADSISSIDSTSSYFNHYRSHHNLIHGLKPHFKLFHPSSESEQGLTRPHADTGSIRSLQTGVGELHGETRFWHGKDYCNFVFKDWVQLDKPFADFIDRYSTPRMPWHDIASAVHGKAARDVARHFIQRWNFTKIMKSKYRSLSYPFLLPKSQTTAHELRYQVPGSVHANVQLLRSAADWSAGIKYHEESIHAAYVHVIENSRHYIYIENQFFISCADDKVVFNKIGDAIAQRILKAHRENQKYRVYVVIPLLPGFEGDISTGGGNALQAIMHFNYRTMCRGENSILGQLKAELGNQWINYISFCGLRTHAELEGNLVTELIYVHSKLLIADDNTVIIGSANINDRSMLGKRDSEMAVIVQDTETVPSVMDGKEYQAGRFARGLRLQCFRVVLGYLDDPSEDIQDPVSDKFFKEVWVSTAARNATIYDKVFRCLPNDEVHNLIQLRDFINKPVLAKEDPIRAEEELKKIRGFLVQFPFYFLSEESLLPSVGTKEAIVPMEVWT
Chain of Phospholipase D1 (Homo sapiens) (Q13393 whole entry, looked up): as above

The assay has as its target Phospholipase D1 (Homo sapiens) (UniProt Q13393). Put plainly: cellular phospholipase D1 activity inhibition – Calu-1 cells, single concentration (AID 602144).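 Also: tested at 200 nM.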 To be noted: cellular PLD1 activity, stronger effect = lower value.
`COc1ccccc1NC(=S)NCCN1CCC(n2c(=O)[nH]c3ccccc32)CC1`: the remaining activity was 152%.

As for `C[C@@H](CN1CCC(c2nc3ccccc3[nH]2)CC1)NC(=O)C1CC1c1ccccc1` (some centres undefined), the remaining activity was 87.4%.

With `O=C(NCCN1CCC(n2c(=O)[nH]c3ccccc32)CC1)C1CCc2ccccc2C1` (centres undefined), the remaining activity is 77.8%.

Regarding `O=C1c2ccccc2C(=O)N1CCN1CCC(n2c(=O)[nH]c3ccccc32)CC1`, the remaining activity was 112%.

These data come from PubChem BioAssay AID602144 (Vanderbilt Specialized Chemistry Center, 2011).
